Of roughly 7,900 targets only a part is listed; those with a hit were picked by preference. About 0.6% of all pairs of compound and target were hits.
Legend:
Assay in all cases: log2 fold change, soluble protein after heating vs DMSO (PISA); higher = thermal stabilisation; K562 cells, 10 uM, 30 min; active = over 0.2 and 3.5 SD of the protein, either way, in both replicates (recomputed)
[1] = compound: COC1=CC=C(C=C1)CN2C=CC3=C2C=C(C=C3)C(=O)NO
In short: (§1)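 K562 cells (2×10^6 cells/mL) were treated with 10 μM compound for 30 min, and aliquots were heated for 3 min over 48°C-58°C. Pooled aliquots were extracted in PBS with 0.5% NP-40 at 4°C, and the supernatant after 21,000xg for 90 min was measured by TMTpro 16plex LC-MS/MS with channel sums equalised. Reported thermal stability, relative to control samples and from duplicates, is a log2 fold change.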

filanesib = compound: CON(C)C(=O)N1N=C(c2cc(F)ccc2F)S[C@@]1(CCCN)c1ccccc1 [filanesib]
In short: as §1

zotarolimus = compound: CO[C@H]1C[C@@H]2CC[C@@H](C)[C@@](O)(O2)C(=O)C(=O)N2CCCC[C@H]2C(=O)O[C@H]([C@H](C)C[C@@H]2CC[C@H](n3cnnn3)[C@H](OC)C2)CC(=O)[C@H](C)/C=C(\C)[C@@H](O)[C@@H](OC)C(=O)[C@H](C)C[C@H](C)/C=C/C=C/C=C/1C [zotarolimus]
In short: as §1

idasanutlin = compound: COc1cc(C(=O)O)ccc1NC(=O)[C@@H]1N[C@@H](CC(C)(C)C)[C@](C#N)(c2ccc(Cl)cc2F)[C@H]1c1cccc(Cl)c1F [idasanutlin]
In short: as §1

alisertib = compound: COc1cc(Nc2ncc3c(n2)-c2ccc(Cl)cc2C(c2c(F)cccc2OC)=NC3)ccc1C(=O)O [alisertib]
In short: as §1

[2] = compound: COc1cc2nc(-c3cc(F)ccc3O)nc(N[C@@H]3CNC[C@H]3C(C)(C)O)c2cc1OC
In short: as §1

gefitinib = compound: COc1cc2ncnc(Nc3ccc(F)c(Cl)c3)c2cc1OCCCN1CCOCC1 [gefitinib]
In short: as §1

[3] = compound: COc1cccc2cc(-c3nc([C@H]4CC[C@H](C(=O)O)CC4)n4ncnc(N)c34)[nH]c12
In short: as §1

lapatinib = compound: CS(=O)(=O)CCNCc1ccc(-c2ccc3ncnc(Nc4ccc(OCc5cccc(F)c5)c(Cl)c4)c3c2)o1 [lapatinib]
In short: as §1

pictilisib = compound: CS(=O)(=O)N1CCN(Cc2cc3nc(-c4cccc5[nH]ncc45)nc(N4CCOCC4)c3s2)CC1 [pictilisib]
In short: as §1

Measured: log2 fold change

RPS27A (UniProt P62979)
inactive: [1] -0.084 | filanesib 0.215 | zotarolimus 0.009 | idasanutlin 0.129 | alisertib -0.041 | [2] -0.066 | gefitinib -0.076 | [3] -0.185 | lapatinib -0.006 | pictilisib -0.13

RABGAP1L isoform 3 (UniProt Q5R372)
inactive: [1] -0.108 | filanesib -0.026 | zotarolimus -0.006 | idasanutlin -0.05 | alisertib -0.008 | [2] -0.025 | gefitinib 0.035 | [3] 0.033 | lapatinib 0.012 | pictilisib -0.066

SEC24A (UniProt O95486)
inactive: [1] 0.029 | filanesib -0.083 | zotarolimus 0.033 | idasanutlin -0.087 | alisertib -0.002 | [2] -0.004 | gefitinib -0.028 | [3] -0.016 | lapatinib -0.021 | pictilisib -0.077

RCOR1 (UniProt Q9UKL0)
Chain of UniProt Q9UKL0 (Q9UKL0 whole entry, looked up): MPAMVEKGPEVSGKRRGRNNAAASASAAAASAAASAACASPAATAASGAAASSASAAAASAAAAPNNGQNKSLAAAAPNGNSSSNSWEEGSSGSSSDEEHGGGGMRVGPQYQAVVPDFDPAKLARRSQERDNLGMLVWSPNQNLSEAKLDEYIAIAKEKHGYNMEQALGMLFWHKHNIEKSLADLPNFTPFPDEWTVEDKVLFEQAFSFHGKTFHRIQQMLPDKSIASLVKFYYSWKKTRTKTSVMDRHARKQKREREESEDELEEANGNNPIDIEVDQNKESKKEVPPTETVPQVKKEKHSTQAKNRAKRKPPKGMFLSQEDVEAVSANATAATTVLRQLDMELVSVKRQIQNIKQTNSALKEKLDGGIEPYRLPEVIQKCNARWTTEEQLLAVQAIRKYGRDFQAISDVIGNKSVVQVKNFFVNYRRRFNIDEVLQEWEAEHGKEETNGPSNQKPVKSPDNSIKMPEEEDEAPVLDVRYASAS
inactive: [1] -0.039 | filanesib 0.002 | zotarolimus -0.044 | idasanutlin 0 | alisertib 0.013 | [2] 0.003 | gefitinib -0.002 | [3] 0.015 | lapatinib 0.019 | pictilisib 0.005

SH2D1B (UniProt O14796)
Chain of UniProt O14796 (O14796 whole entry, looked up): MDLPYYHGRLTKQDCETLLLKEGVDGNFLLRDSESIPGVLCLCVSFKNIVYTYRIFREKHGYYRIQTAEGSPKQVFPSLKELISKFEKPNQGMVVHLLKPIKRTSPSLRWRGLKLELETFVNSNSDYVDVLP
inactive: [1] 0.129 | filanesib 0.086 | zotarolimus -0.037 | idasanutlin 0.117 | alisertib -0.075 | [2] 0.072 | gefitinib -0.078 | [3] 0.236 | lapatinib 0.053 | pictilisib -0.004

SCO2 (UniProt O43819)
Chain of UniProt O43819 (O43819 whole entry, looked up): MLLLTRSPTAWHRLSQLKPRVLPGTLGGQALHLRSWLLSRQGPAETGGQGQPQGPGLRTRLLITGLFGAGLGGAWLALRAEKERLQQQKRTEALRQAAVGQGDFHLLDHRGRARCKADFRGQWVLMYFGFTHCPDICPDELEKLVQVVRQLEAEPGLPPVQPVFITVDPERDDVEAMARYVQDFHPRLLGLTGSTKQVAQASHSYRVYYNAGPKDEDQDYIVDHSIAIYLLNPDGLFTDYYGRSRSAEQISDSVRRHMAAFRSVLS
inactive: [1] -0.078 | filanesib 0.039 | zotarolimus 0.057 | idasanutlin -0.099 | alisertib -0.103 | [2] -0.097 | [3] 0.117 | lapatinib 0 | pictilisib -0.015

RPS6KA3 (UniProt P51812)
Chain of UniProt P51812 (P51812 whole entry, looked up): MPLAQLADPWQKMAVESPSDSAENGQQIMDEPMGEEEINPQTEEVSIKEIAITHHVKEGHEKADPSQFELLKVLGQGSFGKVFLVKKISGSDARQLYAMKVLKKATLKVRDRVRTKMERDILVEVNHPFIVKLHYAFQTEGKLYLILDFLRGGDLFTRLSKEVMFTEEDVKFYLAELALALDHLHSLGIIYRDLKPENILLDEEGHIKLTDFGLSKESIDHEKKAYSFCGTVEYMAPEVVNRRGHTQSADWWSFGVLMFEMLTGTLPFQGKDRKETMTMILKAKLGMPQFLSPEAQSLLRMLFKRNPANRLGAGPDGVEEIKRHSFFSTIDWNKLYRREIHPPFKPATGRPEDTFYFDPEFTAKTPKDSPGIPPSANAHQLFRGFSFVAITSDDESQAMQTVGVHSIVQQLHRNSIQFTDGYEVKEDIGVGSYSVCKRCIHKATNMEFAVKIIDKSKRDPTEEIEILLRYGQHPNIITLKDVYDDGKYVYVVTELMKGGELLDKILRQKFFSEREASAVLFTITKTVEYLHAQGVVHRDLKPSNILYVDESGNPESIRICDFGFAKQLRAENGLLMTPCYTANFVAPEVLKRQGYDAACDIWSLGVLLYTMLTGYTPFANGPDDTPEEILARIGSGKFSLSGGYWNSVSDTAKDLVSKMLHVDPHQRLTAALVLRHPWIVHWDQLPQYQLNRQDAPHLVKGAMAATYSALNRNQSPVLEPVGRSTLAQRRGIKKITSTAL
inactive: [1] -0.013 | filanesib 0 | zotarolimus 0.033 | idasanutlin -0.008 | [2] -0.221 | gefitinib -0.033 | [3] 0.013 | lapatinib 0.011 | pictilisib -0.011

RRAGB (UniProt Q5VZM2)
Chain of UniProt Q5VZM2 (Q5VZM2 whole entry, looked up): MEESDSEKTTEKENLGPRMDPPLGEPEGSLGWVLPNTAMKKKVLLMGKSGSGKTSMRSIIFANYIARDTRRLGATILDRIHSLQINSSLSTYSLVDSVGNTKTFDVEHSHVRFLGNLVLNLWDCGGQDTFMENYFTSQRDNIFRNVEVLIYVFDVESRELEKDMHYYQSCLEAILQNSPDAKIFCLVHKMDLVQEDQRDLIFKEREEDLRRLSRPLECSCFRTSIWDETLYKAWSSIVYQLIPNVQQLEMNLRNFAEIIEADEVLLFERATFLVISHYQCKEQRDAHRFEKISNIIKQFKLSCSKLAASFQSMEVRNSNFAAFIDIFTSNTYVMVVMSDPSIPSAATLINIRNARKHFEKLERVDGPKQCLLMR
inactive: [1] -0.018 | filanesib -0.059 | zotarolimus -0.086 | idasanutlin -0.026 | alisertib -0.054 | [2] -0.078 | gefitinib -0.003 | [3] 0.053 | lapatinib 0.042 | pictilisib 0.052

SEC23A (UniProt Q15436)
inactive: [1] 0.024 | filanesib 0.013 | zotarolimus 0.025 | idasanutlin -0.026 | alisertib -0.027 | [2] 0.043 | gefitinib 0.007 | [3] 0.01 | lapatinib -0.045 | pictilisib 0.049

SCAF11 (UniProt Q99590)
Chain of UniProt Q99590 (Q99590 whole entry, looked up): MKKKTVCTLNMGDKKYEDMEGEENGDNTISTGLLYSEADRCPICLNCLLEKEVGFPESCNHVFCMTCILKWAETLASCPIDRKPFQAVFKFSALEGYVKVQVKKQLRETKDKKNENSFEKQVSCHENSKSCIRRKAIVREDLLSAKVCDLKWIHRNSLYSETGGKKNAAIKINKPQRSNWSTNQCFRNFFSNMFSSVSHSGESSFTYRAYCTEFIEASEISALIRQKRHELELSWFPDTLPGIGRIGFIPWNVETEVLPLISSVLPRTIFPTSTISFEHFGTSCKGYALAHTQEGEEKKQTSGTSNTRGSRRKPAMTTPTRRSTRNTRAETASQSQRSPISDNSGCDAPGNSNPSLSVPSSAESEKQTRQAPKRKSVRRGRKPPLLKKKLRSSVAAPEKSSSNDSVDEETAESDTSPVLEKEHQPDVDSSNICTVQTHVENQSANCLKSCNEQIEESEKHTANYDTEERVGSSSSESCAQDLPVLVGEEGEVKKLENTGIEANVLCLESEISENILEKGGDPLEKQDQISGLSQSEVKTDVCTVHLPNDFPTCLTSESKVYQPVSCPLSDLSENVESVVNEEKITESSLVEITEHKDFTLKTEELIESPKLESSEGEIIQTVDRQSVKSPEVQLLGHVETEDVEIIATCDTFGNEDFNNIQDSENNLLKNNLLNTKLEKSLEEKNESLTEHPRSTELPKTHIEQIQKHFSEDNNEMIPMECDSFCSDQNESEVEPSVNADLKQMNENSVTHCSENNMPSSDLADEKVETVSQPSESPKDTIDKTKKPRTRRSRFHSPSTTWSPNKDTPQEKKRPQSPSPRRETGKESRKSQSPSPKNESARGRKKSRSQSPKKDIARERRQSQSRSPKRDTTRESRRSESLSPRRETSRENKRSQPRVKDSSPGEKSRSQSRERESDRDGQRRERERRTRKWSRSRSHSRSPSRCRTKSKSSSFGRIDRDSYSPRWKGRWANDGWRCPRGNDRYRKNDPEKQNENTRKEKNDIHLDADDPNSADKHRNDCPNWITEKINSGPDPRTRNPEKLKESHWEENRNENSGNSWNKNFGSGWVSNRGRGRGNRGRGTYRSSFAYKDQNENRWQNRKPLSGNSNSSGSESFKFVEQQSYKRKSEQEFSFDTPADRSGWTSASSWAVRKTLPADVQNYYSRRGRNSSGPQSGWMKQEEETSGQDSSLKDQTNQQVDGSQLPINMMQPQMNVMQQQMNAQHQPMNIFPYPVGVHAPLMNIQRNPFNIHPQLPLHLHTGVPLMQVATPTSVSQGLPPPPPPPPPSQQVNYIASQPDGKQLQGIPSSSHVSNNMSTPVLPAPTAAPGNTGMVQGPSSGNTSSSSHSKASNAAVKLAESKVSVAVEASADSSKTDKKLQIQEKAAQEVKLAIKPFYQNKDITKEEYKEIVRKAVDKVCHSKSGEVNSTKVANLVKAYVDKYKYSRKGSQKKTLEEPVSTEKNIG
inactive: [1] 0.365 | filanesib 0.141 | zotarolimus -0.029 | idasanutlin 0.054 | alisertib -0.1 | [2] -0.028 | gefitinib -0.013 | [3] -0.071 | lapatinib 0.156 | pictilisib -0.382

SLC12A5 (UniProt Q9H2X9)
inactive: [1] 0.323 | filanesib -0.071 | zotarolimus -0.076 | idasanutlin 0.017 | alisertib 0.299 | [2] -0.097 | [3] 0.124 | lapatinib 0.085

SLC18B1 (UniProt Q6NT16)
Chain of UniProt Q6NT16 (Q6NT16 whole entry, looked up): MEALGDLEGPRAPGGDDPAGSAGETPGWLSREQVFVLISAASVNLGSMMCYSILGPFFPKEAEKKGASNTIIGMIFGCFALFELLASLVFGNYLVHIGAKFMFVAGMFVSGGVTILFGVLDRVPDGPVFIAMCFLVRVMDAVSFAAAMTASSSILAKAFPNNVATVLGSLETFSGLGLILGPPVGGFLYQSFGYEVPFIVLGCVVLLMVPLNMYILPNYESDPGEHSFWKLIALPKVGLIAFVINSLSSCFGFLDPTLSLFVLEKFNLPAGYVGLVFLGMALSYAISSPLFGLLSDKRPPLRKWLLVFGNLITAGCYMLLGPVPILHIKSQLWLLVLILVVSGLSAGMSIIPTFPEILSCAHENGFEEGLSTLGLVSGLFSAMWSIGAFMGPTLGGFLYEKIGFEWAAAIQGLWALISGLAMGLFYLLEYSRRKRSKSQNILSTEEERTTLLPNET
inactive: [1] 0.072 | filanesib -0.094 | zotarolimus -0.068 | idasanutlin 0.083 | alisertib 0.022 | [2] 0.058 | gefitinib 0.01 | [3] 0.087 | lapatinib -0.061 | pictilisib 0.067

RAD50, A0A494C0Y7
inactive: [1] -0.054 | filanesib 0.001 | zotarolimus -0.021 | idasanutlin -0.05 | alisertib 0.127 | [2] -0.077 | [3] 0.035 | lapatinib -0.142 | pictilisib 0.085

RAPGEF4 (UniProt Q8WZA2)
inactive: [1] 0.549 | filanesib 0.053 | zotarolimus -0.078 | idasanutlin 0.021 | alisertib -0.145 | [3] 0.187

RBM48 isoform 2 (UniProt Q5RL73)
inactive: [1] -0.046 | filanesib -0.049 | zotarolimus -0.076 | idasanutlin 0.04 | [2] -0.046 | gefitinib -0.024 | lapatinib 0.011 | pictilisib -0.083

SKP1 (UniProt P63208)
Chain of UniProt P63208 (P63208 whole entry, looked up): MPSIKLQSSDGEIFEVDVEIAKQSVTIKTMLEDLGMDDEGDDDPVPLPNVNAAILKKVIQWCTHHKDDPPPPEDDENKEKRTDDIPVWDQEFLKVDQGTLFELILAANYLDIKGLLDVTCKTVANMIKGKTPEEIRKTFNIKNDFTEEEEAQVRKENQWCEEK
inactive: [1] 0.209 | filanesib -0.095 | zotarolimus 0.09 | idasanutlin 0.027 | alisertib -0.005 | [2] -0.099 | gefitinib 0.001 | [3] -0.008 | lapatinib 0.01 | pictilisib -0.121

Source: the supplement of paper PMC10849652
